This is an account of results in PubChem BioAssay.

Assay [1] has as its system PRMT1 (protein arginine N-methyltransferase 1). Nature of the assay: small molecules binding arginine methyltransferase PRMT1 – biochemical, small-molecule microarray, 635 nm fluorescence, primary screen (AID 1088).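 Also: binding of Prmt1 protein to compounds spotted on small-molecule microarray slides.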 Conditions: higher = more signal.
Assay [2] in a line: growth effects on S. cerevisiae YJM789 – YJM789 clinical isolate, OD600, 24 h, basal, primary screen (AID 1089).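 Also: growth of clinical yeast isolate S. cerevisiae YJM 789 seeded 1000 cells per well; test concentration not given here.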 Conditions: higher = more signal, called active from +8 up or from −8 down.
Assay [3] can be described thus: S. pombe growth modifiers, basal conditions – strain 972, OD600, 24 h, no modulator, primary screen (AID 1090).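 Also: basal condition with compound alone and no growth modifier present; test concentration not given here.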 Conditions: S. pombe 972 growth, higher = more signal, called active from +8 up or from −8 down.
Assay [4] in a line: budding yeast growth modifiers under rapamycin – strain BY4716, OD600, 96 h, primary screen (AID 1091). Also: test concentration not given here. Conditions: S. cerevisiae BY4716 + rapamycin, higher = more signal, called active from +8 up or from −8 down.
Assay [5] has as its target Torsin-1A-interacting protein 2 (Homo sapiens) (UniProt Q8NFQ8). Nature of the assay: small molecules binding lysate-expressed LULL1 – cell lysate, human LULL1 lysate, 635/667 nm fluorescence, primary screen (AID 1092).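 Also: probe is lysate of COS7 cells overexpressing human LULL1; score merges per-feature 667 nm fluorescence with signal-to-noise.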 Conditions: small-molecule microarray, hLULL1 lysate binding, 635 nm fluorescence; higher = more signal.
A short description of assay [6]: optical density change of DRC41 E. coli – strain DRC41, OD650, 24 h, E. coli filamentation project, primary screen (AID 1093).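 Also: MC1000 strain lacking acrAB efflux and sulA so SOS filamentation is blocked; test concentration not given here.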 Conditions: E. coli DRC41 growth, higher = more signal, called active from +8 up or from −8 down.
A short description of assay [7]: probe aLefty2 binding to arrayed compounds – biochemical, biotinylated probe, 635/667 nm fluorescence, primary screen (AID 1094).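 Also: score merges spot fluorescence near 667 nm with spot signal-to-noise ratio.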 Conditions: small-molecule microarray, higher = more signal.
The subject of assay [8] is Noggin (protein binding on small-molecule microarray). Nature of the assay: small molecules binding Noggin protein – biochemical, 635/667 nm fluorescence, primary screen (AID 1095).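 Also: score merges 667 nm feature fluorescence with signal to noise over triplicate slides.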 Conditions: 635 nm fluorescence, higher = more signal.
Assay [9] addresses Neurogenic locus notch homolog protein 3 (Homo sapiens) (UniProt Q9UM47). Nature of the assay: small molecules binding NOTCH3 protein – biochemical, 635/667 nm fluorescence, primary screen (AID 1096). Conditions: small-molecule microarray, 635 nm fluorescence, higher = more signal.
Assay [10] in a line: probe aEGFR binding to arrayed compounds – biochemical, biotinylated probe, 635/667 nm fluorescence, primary screen (AID 1097).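 Also: probe is a biotinylated anti-EGFR antibody binding compounds printed on slides; score combines fluorescence near 667 nm and signal to noise of each spot.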 Conditions: small-molecule microarray, higher = more signal.

Activity calls are given as the source filed them.

Sequence of Neurogenic locus notch homolog protein 3 (Homo sapiens) (Q9UM47 whole entry, looked up): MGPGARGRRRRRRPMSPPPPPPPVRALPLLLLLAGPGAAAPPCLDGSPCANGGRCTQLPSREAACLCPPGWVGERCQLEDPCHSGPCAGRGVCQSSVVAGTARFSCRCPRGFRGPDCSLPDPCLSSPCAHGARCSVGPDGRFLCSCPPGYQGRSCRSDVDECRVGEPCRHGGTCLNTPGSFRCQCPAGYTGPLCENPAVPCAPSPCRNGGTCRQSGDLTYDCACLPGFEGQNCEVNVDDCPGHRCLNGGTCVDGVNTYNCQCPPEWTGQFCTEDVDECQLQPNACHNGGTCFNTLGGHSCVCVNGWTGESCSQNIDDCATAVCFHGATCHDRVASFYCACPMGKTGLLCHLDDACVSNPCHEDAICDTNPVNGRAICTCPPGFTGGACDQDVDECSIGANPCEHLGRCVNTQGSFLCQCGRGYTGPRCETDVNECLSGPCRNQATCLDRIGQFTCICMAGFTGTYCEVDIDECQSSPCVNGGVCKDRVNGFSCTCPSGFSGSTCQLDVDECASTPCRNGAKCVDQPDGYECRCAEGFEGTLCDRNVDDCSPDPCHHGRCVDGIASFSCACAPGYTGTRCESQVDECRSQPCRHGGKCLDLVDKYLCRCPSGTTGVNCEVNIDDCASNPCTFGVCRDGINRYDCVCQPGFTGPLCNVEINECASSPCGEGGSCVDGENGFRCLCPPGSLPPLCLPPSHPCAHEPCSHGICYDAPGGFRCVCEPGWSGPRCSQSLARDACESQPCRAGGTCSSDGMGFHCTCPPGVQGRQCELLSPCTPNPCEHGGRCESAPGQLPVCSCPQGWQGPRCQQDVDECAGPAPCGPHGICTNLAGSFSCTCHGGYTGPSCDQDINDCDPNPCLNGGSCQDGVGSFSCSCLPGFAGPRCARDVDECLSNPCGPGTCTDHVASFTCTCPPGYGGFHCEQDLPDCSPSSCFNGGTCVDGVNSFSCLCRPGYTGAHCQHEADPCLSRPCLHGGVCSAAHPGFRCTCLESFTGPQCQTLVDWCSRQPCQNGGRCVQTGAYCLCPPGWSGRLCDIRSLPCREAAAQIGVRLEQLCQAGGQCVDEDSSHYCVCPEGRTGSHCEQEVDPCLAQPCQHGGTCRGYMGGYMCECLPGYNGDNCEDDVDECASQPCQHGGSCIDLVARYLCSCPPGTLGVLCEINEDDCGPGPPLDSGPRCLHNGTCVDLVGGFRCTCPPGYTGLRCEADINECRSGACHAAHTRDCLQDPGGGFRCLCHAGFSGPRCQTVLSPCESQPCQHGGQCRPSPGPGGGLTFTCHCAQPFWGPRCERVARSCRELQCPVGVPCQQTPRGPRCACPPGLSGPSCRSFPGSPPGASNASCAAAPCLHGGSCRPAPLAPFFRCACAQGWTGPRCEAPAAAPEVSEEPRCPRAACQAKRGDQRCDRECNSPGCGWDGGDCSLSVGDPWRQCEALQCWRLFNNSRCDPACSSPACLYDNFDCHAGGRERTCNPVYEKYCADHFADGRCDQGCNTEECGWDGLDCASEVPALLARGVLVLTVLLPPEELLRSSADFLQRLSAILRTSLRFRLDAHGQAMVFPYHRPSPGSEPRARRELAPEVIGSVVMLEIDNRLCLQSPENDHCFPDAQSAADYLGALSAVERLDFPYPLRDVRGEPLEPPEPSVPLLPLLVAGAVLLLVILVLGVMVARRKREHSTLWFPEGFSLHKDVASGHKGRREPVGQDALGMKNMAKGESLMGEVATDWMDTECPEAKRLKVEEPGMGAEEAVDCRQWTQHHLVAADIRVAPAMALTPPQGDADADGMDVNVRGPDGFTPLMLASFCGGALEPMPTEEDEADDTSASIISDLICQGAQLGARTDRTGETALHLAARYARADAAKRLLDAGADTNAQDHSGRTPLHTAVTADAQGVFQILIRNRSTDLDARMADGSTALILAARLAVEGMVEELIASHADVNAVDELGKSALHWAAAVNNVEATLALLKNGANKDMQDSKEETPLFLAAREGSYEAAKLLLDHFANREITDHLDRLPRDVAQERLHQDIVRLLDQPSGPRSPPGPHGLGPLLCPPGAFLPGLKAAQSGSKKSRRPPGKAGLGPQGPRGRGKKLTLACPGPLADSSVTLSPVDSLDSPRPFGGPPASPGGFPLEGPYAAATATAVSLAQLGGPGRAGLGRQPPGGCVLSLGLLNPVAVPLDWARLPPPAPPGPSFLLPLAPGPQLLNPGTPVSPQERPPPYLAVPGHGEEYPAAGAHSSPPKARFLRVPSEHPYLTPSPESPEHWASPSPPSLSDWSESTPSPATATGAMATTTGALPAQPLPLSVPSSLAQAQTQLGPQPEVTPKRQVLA
Sequence of Torsin-1A-interacting protein 2 (Homo sapiens) (Q8NFQ8 whole entry, looked up): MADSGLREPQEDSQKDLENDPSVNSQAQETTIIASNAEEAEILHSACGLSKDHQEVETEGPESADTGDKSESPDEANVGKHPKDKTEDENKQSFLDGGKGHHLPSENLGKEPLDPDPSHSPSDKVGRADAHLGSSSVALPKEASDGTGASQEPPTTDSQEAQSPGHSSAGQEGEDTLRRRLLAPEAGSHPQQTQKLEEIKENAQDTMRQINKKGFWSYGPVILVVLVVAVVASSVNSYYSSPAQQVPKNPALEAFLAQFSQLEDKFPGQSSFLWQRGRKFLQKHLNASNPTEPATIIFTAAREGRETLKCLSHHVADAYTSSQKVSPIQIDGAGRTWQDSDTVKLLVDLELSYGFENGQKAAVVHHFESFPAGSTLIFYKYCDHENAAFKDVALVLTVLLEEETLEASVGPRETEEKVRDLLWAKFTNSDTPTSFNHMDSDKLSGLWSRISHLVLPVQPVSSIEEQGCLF

For `COC(=O)C(CC#Cc1ccc2c(c1)[C@]1(C(=O)N2)[C@H](C(=O)N2CCc3cc(OC)c(OC)cc3C2)[C@H]2C(=O)O[C@H](c3ccccc3)[C@H](c3ccccc3)N2[C@@H]1c1ccc(OCCO)cc1)C(=O)OC`, the composite z-score in assay [1] is 1.55; in assay [5], 2.82; in assay [7], 0.128; in [8], 1.3; in assay [9] it was 1.07; in assay [10] it was 0.174. In addition, the z-score in assay [2] is 3.22 (inactive); in assay [3], 1.63 (inactive); in assay [4] it was 5.29 (inactive); in [6], 0.37 (inactive).
For the molecule `CCOC(=O)C[C@H]1[C@H](OC(=O)Cc2ccc3c(c2)OCO3)[C@@H](NC(=O)c2ccccc2)c2cc(OCCCO)ccc2N1C(=O)c1ccc2ccccc2n1`, the composite z-score in assay [1] is 0.4; in assay [5], 1.13; in [7] it was -0.0179; in assay [8], 0.196; in [9], 0.0199; in [10] it was -0.147. For the same molecule, the z-score is -2.25 (inactive) in assay [2], -1.2 (inactive) in assay [3], -0.433 (inactive) in [4] and 1.45 (inactive) in [6].
`CC(C)NC(=O)[C@@H]1c2ccccc2C(=O)N(Cc2cc(C(F)(F)F)cc(C(F)(F)F)c2)[C@H]1c1ccc(CO)cc1`: the composite z-score is 1.46 in assay [1]; 2.4 in assay [5]; -0.0107 in [7]; 0.598 in [8]; 1.04 in [9]; -0.0248 in assay [10]. Moreover, the z-score was -0.245 (inactive) in assay [2], -0.593 (inactive) in [3], -0.517 (inactive) in assay [4] and -0.216 (inactive) in assay [6].
With `COC(=O)[C@@]1(Cc2ccc(F)cc2)[C@H]2c3cc(C(=O)N(C)C)n(Cc4ccc(C)c(F)c4F)c3C[C@H]2CN1C(=O)c1ccccc1`, the composite z-score was -0.495 in assay [1]; 3.18 in assay [5]; 0.439 in assay [7]; -0.724 in assay [8]; 0.876 in assay [9]; 0.856 in assay [10]. Moreover, the z-score in assay [2] was 0.28 (inactive); in assay [3] it was 1.18 (inactive); in assay [4], 0.934 (inactive); in assay [6] it was 0.583 (inactive).
On to `C=CCNC(=O)[C@@H]1[C@H]2C(=O)O[C@H](c3ccccc3)[C@H](c3ccccc3)N2[C@H](c2ccc(O)cc2)[C@@]12C(=O)Nc1ccc(C#CCCO)cc12`, for which the composite z-score was -0.36 in assay [1]; 2.17 in assay [5]; -0.259 in assay [7]; -1.2 in assay [8]; -0.261 in [9]; -0.261 in assay [10]. The z-score in assay [2] was -0.328 (inactive); in assay [3], -0.397 (inactive); in [4], -0.301 (inactive); in assay [6] it was 2.31 (inactive).
As for `Cc1ccc(S[C@]2(C(=O)O)CC(=O)N(Cc3ccccc3C(F)(F)F)[C@@H]2c2ccc(CO)cc2)cc1`, the composite z-score is 0.667 in assay [1]; 1.87 in assay [5]; -0.0732 in assay [7]; -1.06 in [8]; -1.34 in assay [9]; -0.225 in assay [10]. In addition, the z-score in assay [2] is 0.517 (inactive); in assay [3] it was 0.13 (inactive); in assay [4], 0.124 (inactive); in assay [6] it was 0.301 (inactive).
`CCN(CC)c1ccc(N2CC=CC34O[C@@H]5/C=C\CCCOC(=O)C5[C@H]3C(=O)N(CCCCCCO)[C@@H]4C2=O)cc1` (stereo not given in full): the composite z-score was 0.529 in assay [1]; 3.35 in assay [5]; -0.162 in assay [7]; -0.885 in assay [8]; -0.122 in [9]; -0.197 in assay [10]. Besides, the z-score in [2] was -2.29 (inactive); in assay [3], -0.737 (inactive); in [4], -0.64 (inactive); in [6], 1.27 (inactive).
Regarding `COc1cc2c(cc1OC)CN(C(=O)[C@@H]1[C@H]3C(=O)O[C@H](c4ccccc4)[C@H](c4ccccc4)N3[C@H](c3ccc(OCCO)cc3)[C@@]13C(=O)Nc1ccc(C#CCCO)cc13)CC2`, the composite z-score worked out at 1.54 in [1]; 3.38 in assay [5]; 0.674 in assay [7]; 1.46 in assay [8]; 1.08 in assay [9]; 0.276 in assay [10]. The z-score in assay [2] is 1.68 (inactive); in [3], -0.283 (inactive); in assay [4] it was 3.2 (inactive); in assay [6], 2 (inactive).
`COC(=O)[C@@]1(Cc2ccccc2)[C@H]2c3cc(C(=O)N4CCCC4)n(Cc4ccccc4)c3C[C@H]2CN1C(=O)c1ccccc1`: the composite z-score in assay [1] was -0.089; in [5], 3.41; in [7], 0.432; in [8] it was 0.0362; in assay [9] it was 1.05; in assay [10], 0.416. Besides, the z-score was -0.0324 (inactive) in assay [2], 0.58 (inactive) in assay [3], 1.55 (inactive) in assay [4] and -0.745 (inactive) in assay [6].
With `COC(=O)[C@@]1(Cc2ccccc2)[C@H]2c3cc(C(=O)N(C)C)n(Cc4ccccn4)c3C[C@H]2CN1C(=O)c1ccccc1`, the composite z-score in assay [1] was 0.664; in assay [5] it was 3.68; in assay [7], 0.506; in assay [8], -0.793; in [9], 1.11; in assay [10], 0.309. Moreover, the z-score in assay [2] is 0.249 (inactive); in [3] it was 0.87 (inactive); in [4], 0.963 (inactive); in assay [6] it was -0.537 (inactive).
In the case of `NCCCCCCNC(=O)[C@H]1C[C@H]2C(=O)N3CCC[C@H]3C(=O)N2[C@H]1c1ccc(O)cc1`, the composite z-score in [1] is 1.29; in assay [5], 0.991; in assay [7], -0.179; in assay [8], 1.41; in assay [9] it was 0.419; in assay [10], 0.0053. Moreover, the z-score in assay [2] was -0.777 (inactive); in [3], -1.25 (inactive); in assay [4], -0.28 (inactive); in assay [6], 0.181 (inactive).
Turning to `C#CCOC(=O)N[C@H](C=CCCCC)c1ccccc1`, the composite z-score in assay [1] is -0.893; in assay [5] it was 2.96; in assay [7], 0.148; in [8] it was -0.373; in [9], -0.404; in assay [10] it was 0.0082. Moreover, the z-score was 0.126 (inactive) in assay [2], -0.091 (inactive) in [3], 0.0673 (inactive) in assay [4] and 0.392 (inactive) in assay [6].
Consider `CCCN1C(=O)[C@@]2(Cc3ccccc3)N=C(c3ccc(OCCCO)cc3)O[C@H]2c2ccccc21`, for which the composite z-score is 1.54 in assay [1]; 3.13 in assay [5]; 0.152 in [7]; 1.29 in assay [8]; 1.05 in assay [9]; -0.0976 in assay [10]. In addition, the z-score in assay [2] was -1.46 (inactive); in assay [3], -4.12 (inactive); in [4], 1.52 (inactive); in [6] it was 1.09 (inactive).
Consider `C=CCC(OC(C)=O)[C@@H]1[C@@H](N(Cc2ccc(-c3ccccc3)cc2)C(=O)c2cccc3ccccc23)c2cc(OCCCO)ccc2N1C(=O)c1ccc2ccccc2n1` (stereo not given in full), for which the composite z-score is 0.171 in assay [1]; 0.53 in assay [5]; 0.0469 in [7]; -0.0394 in assay [8]; 0.336 in [9]; 0.045 in assay [10]. Further, the z-score is -0.288 (inactive) in assay [2], -0.283 (inactive) in assay [3], -0.291 (inactive) in assay [4] and 0.488 (inactive) in assay [6].
